Measurements published in PubChem BioAssay AID2669 (National Center for Advancing Translational Sciences (NCATS), 2010).
Values joined by “and” are separate entries in the source; they are usually repeats but may differ in a detail not shown here. Equal entries are not always repeated. Results filed as inconclusive are left out. Active and inactive are the calls of the source. Calls follow the shape of the dose curve; as a rule, active = well fitted inhibition curve with a large enough effect; inconclusive = small, poorly fitted or top-dose-only effect, or effect the other way; inactive = flat fitted curve, though single readings scatter.

Assay: qHTS Assay Multiplex Screening to Identify Dual Action Probes in a Cell Model of Huntington: Cytoprotection (Protease relase)
Procedure, shortened: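 Cytotox-Glo luminescence of released protease served as the cytoprotection readout. Compounds were added alongside 100 nM final tebufenozide to PC12 cells carrying ecdysone-inducible GFP-tagged HTT exon 1 with 103 glutamines.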

| SMILES | Potency |
| --- | --- |
| Cc1cc(C)nc(Sc2nc(C)nc3c2oc2ccccc23)n1 | inactive |
| COc1ccc(CNC(=O)CN(C(=O)CCC(=O)Nc2ccccn2)c2ccccc2OC)cc1 | inactive |
| COC(=O)C(O)(CC(=O)Nc1ccc(OC(F)(F)F)cc1)C(F)(F)F (stereo not drawn) | inactive |
| O=C(NCc1ccco1)c1cc2ccc(O)cc2oc1=O | 2.82 µM (active) |
| Cn1nnnc1Sc1ncnc2scc(-c3ccc[nH]3)c12 | 8.91 µM (active) |
| O=Nc1c(-c2c(O)[nH]c3ccccc23)[nH]c2ccccc12 | 631 nM (active) and 1.41 µM (active) |
| NC(=O)c1sc2nc3c(c(-c4cccs4)c2c1N)CCCCC3 | inactive |
| Cn1nnnc1Sc1ncnc2scc(-c3ccc(C#N)cc3)c12 | 8.91 µM (active) |
| O=C(c1ccccc1)c1ccc2n1CCC2C(=O)O (stereo not drawn) | 3.98 µM (active) |
| CC(=O)c1cccc(-c2csc3ncnc(Sc4nnnn4C)c23)c1 | 7.08 µM (active) |
| O=c1c2ccccc2nnn1CSc1ncnc2ccccc12 | inactive |
| O=C(O)c1cc(=O)c2ccc(Cl)cc2[nH]1 | inactive |
| COc1ccc(-c2[nH]ncc2-c2ccc3c(c2)OCCO3)c(O)c1 | 15.8 µM (active) |
| CC(=O)Oc1cccc(C(=O)O)c1OC(C)=O | inactive |
| COc1ccc(NC(=O)c2sc(SC)nc2N)cc1 | 4.47 µM (active) |
| CCN(Cc1ccncc1)C(=O)c1cc(Br)cc(Br)c1O | inactive |
| COc1ccc2cc3cc(C(=O)N4CCN(c5ccccc5)CC4)oc3nc2c1 | 2.24 µM (active) |
| O=C(O)c1cccc(COc2ccc(CO)cc2Cl)c1 | 0.501 µM (active) |
